Screening results (PubChem BioAssay)
ATXN2 expr inh: ATXN2 expression inhibition; HEK-293 ATXN2-luciferase reporter, luminescence, 24 h; Potency, µM (series often up to 57 µM), without a hit: at the top dose activity change, negative = inhibition, actives largely listed as inhibitors; 360,000 tested, 0.72% active; note: % is set by controls: 0 for no effect and ±100 for the full control effect; nearly all actives have a fitted effect of over 55% in size
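ATXN2-luciferase reporter cells (luciferase flanked by upstream and downstream ATXN2 gene portions) were treated 24 h at 37 °C with compounds at up to 57 uM. SteadyGlo luminescence gave expression; GF-AFC fluorescence gave viability.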
Gal4-VP16 FLuc: Gal4-VP16 reporter inhibition counter-screen; Drosophila S2 Gal4-VP16 UAS-luciferase, luminescence, 20 h; Potency, µM (highest dose often 53.6 µM), without a hit: at the highest dose activity, negative = inhibition, hits mostly inhibitors; 310,000 tested, 3.5% active;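 note: Gal4-VP16 expression switched on by copper sulfate through the metallothionein promoter; % is set by controls: 0 for no effect and ±100 for the full control effect; nearly all actives have a fitted effect of over 50% in size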
S2 tox: viability counter-screen for ATXN expression inhibitors | S2 cells (HEK-293 line with an ATXN2-luciferase reporter) viability, CellTiter-Fluor protease fluorescence, 24 h | Potency, µM (titrated, usually from 56.7 µM), actives largely listed as cytotoxic | 400,000 tested, 0.49% active; note: nearly all actives have a fitted effect of over 40% in size
TGFb SMAD3 inh: TGF-b pathway inhibition | HepG2 CAGA-GFP TGF-b/SMAD3 reporter, GFP fluorescence, 18 h; TGF-beta stimulated, 500 pg/mL final | Potency, µM (series often up to 46.1 µM), for the others: at the highest dose activity, negative = inhibition, most hits filed as inhibitors | 410,000 tested, 1.2% active | AID 588855; note: % is set by controls: 0 for no effect and ±100 for the full control effect; nearly all actives have a fitted effect of over 65% in size
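HEPG2 CAGA-GFP reporter cells (1000/well, DMEM with 1% FBS) received compounds, then recombinant TGF-beta at 500 pg/mL final for 18 hours at 37 degrees C. Per-cell GFP summed per well was normalised to unstimulated and stimulated DMSO controls before curve fitting.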
HepG2 tox: kills HepG2 cells in TGF-b inhibitor counter-screen. HepG2 CAGA-GFP viability, ATP luminescence, 18 h. Potency, µM (titrated, usually from 46.1 µM), for inactives: at the highest dose activity change, negative = cytotoxicity, most hits filed as cytotoxic. 410,000 tested, 0.76% active. AID 588856
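HepG2 CAGA-GFP cells (1000/well, DMEM with 1% FBS) received compound, then TGF-beta at 500 pg/mL final, and were incubated 18 hours at 37 degrees C. Viability was read by CellTiter-Glo luminescence. Media-only wells were set as complete cell-killing and DMSO as no toxicity.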
RORgamma inh: blocks mouse ROR gamma transcriptional activity; Drosophila S2 Gal4-RORgamma UAS-luciferase reporter, 20 h; Potency, µM (titrated, usually from 53.6 µM), for the others: at the highest dose activity change, negative = inhibition, usual class: inhibitors; 310,000 tested, 5.4% active; note: % is set by controls: 0 for no effect and ±100 for the full control effect; nearly all actives have a fitted effect of over 60% in size
Target sequence (P51450 whole entry, looked up, the tested form may be a part): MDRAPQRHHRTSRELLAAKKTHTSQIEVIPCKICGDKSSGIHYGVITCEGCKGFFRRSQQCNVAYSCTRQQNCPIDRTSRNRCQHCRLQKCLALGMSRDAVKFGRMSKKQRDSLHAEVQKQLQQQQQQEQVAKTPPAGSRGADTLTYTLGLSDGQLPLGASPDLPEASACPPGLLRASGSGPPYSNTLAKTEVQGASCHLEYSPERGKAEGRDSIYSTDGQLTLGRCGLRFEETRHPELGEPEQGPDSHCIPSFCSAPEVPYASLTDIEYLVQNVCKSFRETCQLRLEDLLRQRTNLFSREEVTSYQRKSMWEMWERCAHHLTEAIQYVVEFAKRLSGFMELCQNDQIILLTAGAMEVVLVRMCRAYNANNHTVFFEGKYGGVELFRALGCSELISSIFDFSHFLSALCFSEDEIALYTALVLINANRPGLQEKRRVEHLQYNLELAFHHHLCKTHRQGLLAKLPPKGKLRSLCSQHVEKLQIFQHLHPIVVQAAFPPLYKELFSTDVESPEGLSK
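Drosophila S2 cells stably expressing Gal4-DBD/mouse RORγ fusion under metallothionein promoter plus UAS-luciferase; compound 1 h, then 700 uM CuSO4 induction for 20 h at ambient temperature; inhibition read as reduced luminescence.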
* marks the source's active call; other numbers are inactive results; i = inactive; ? = inconclusive; nt = no result given; [ ] = another dose, or the depositor's remark. Hits are enriched below; roughly 6.3% of the tested compounds scored in any of these assays. Calls come from the whole dose curve; as a rule, active = well fitted curve in the direction sought with a large enough effect; inconclusive = small, poorly fitted or top-dose-only effect, or another doubt; inactive = no such curve, though single readings can be large; an effect the other way counts as inactive or inconclusive. Potency is the fitted concentration of half-maximal effect.

SMILES | ATXN2 expr inh | Gal4-VP16 FLuc | S2 tox | TGFb SMAD3 inh | HepG2 tox | RORgamma inh
CCSc1nnc(C(C)NS(=O)(=O)c2cccc(Cl)c2C)n1C (configuration not stated) | nt | nt | i | nt | nt | nt
CC(C)C[C@@H](CN1CCC[C@@H]1CN1C(=S)NC[C@@H]1Cc1ccccc1)N1C[C@H](Cc2ccc(O)cc2)N(CC2CCCCCC2)C1=S | 22.4µM* | nt | 14.1µM* | ? | -80.5% | nt
CCc1nc2ccc(C(=O)NCCN3CCNC3=O)cn2c1N(CC)CCOC | -3.3% | nt | i | 5.2% | 22.3% | nt
O=C(Nc1cnn(Cc2ccc(F)cc2)c1)c1cnccn1 | 3.5% | -6.1% | i | -2.2% | 4.8% | 24.8%
CCC[C@H](Nc1nc(-c2ccc(NC(=O)NCC)c(OC)c2)ncc1C)c1cccnc1 | -18.5% | nt | nt | nt | nt | nt
O=C(/C=C/c1ccccc1Cl)Nc1cccc(O)c1 | nt | 2.51µM* | i | -20.0% | -7.6% | 0.316µM*
Cc1cccc(C)c1N1CCN(CCn2c(=S)[nH]c3ccccc3c2=O)CC1 | -45.8% | ? | ? | -1.7% | -27.5% | 10µM*
Cc1cc(S(=O)(=O)Nc2cc3c(cc2NCc2ccccc2)n(C)c(=O)n3C)ccc1F | 51.3% | nt | i | 7.4% | -20.6% | nt
Cc1ccc2nc(CNC(=O)c3cc(NC(=O)c4ccccc4)cc4ncn(C5CCCC5)c34)cn2c1 | nt | nt | i | nt | nt | nt
COc1cccc(C(=O)NC(=S)Nc2ccccc2N2CCCCC2)c1 | -9.9% | 5.01µM* | i | ? | -33.2% | 2.51µM*
Cc1ccc(CNC(=O)c2cccc(NC(=O)N3CCSc4ncccc43)c2)cc1 | -4.8% | nt | i | -5.4% | -12.4% | nt
CC1=CC(=O)[C@@H]2C[C@H]1C2(C)C | nt | -5.3% | nt | nt | nt | 8.1%
CC(=O)Nc1ccc2nc3c(=O)[nH]c(=O)[nH]c3nc2c1 | nt | nt | nt | 16.0% | 1.1% | nt
N#C/C(=C\Nc1ccc2c(c1)OCCO2)c1nc(-c2ccccc2)cs1 | nt | -4.2% | i | -0.7% | -3.8% | 14.6%[10 µM]
N/C(=N\OC(=O)c1cc(Br)ccc1Cl)c1ccccn1 | 0.1% | ? | i | 0.4% | -13.8% | -44.1%
O=[N+]([O-])c1ccc2c(c1)[nH]c(=S)n2-c1ccccc1 | -11.5% | -6.9% | i | 0.4% | 1.0% | 5.01µM*
COc1cc(NC(=O)CN2c3ccccc3CC2C)cc(OC)c1OC (configuration not stated) | -1.5% | -0.3% | i | 3.2% | -23.5% | 24.5%
COc1cc(N(C)C)c(OC)cc1C=C1C=CC=C1 | nt | nt | nt | ? | -33.9% | nt
COc1cccc(NS(=O)(=O)c2ccc3c(c2)[C@H]2C=CC[C@H]2[C@@H](c2ccccc2Cl)N3)c1 | 0.0% | nt | i | 11.2µM* | -49.7% | nt
Cc1cc(C)c2nc3sc(C(=O)N4CCOCC4)c(N)c3cc2c1 | nt | ? | ? | ? | -3.7% | 10µM*
Oc1oc(-c2ccccc2)nc1/C=N/c1nccs1 | 17.0% | ? | i | 9.4% | 0.8% | 15.8µM*
CC(=O)c1c(C)[nH]c(C(=O)OCC(=O)Nc2cc(Cl)ccc2[N+](=O)[O-])c1C | ? | 15.8µM* | ? | ? | -32.0% | ?
O=C(CS(=O)Cc1ccco1)NC/C=C\COc1cc(CN2CCCCC2)ccn1 (configuration not stated) | 6.0% | nt | i | nt | nt | nt
Cc1nc2ccc(Br)cn2c1NC(C)(C)C | 0.9% | ? | i | 1.1% | -6.7% | 14.1µM*
COc1cc(/C=N/NC(N)=S)ccc1OCc1ccc(C)cc1 | nt | 8.91µM* | i | 17.8µM* | -7.4% | 7.08µM*
